Measurements reported in PubChem BioAssay.
Unmarked numbers belong to inactive results. The list shows a part of the results. Activity calls are given as the source filed them.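 Rule for the calls, unless noted: active = mean inhibition across replicates above a set limit taken from the earlier primary screen (cut at about 21% in these data); inactive = the rest.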

Legend:
[1] = biological target: Receptor-interacting serine/threonine-protein kinase 2 (Homo sapiens) (UniProt O43353); assay: inhibitors of RIPK2 association with NOD2 – fluorescence, CHO cells, BLA complementation, triplicate, confirmation (AID 624370); conditions: CCF4 FRET, at 4.98 µM, hits give high values;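 note: 0% = DMSO-only wells and the high end = clavulanate BLA-blocked wells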
Chain of Receptor-interacting serine/threonine-protein kinase 2 (Homo sapiens) (O43353 whole entry, looked up): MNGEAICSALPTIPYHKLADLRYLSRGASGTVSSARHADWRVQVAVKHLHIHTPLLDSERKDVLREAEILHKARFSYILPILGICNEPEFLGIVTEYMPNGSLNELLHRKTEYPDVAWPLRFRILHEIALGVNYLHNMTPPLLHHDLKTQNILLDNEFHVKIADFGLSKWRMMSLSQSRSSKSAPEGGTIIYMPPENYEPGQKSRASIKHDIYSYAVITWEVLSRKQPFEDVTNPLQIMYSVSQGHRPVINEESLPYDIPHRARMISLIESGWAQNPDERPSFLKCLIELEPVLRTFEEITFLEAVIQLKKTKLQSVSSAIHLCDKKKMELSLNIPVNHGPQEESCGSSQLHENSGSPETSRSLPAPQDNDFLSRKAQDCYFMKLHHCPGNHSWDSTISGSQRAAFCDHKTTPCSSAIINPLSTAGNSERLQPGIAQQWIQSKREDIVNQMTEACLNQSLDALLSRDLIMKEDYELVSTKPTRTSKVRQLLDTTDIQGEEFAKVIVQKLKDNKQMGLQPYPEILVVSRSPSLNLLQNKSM

[2] = BLA reporter readout interference – cell-based, CHO-K1 CMV-bla, CCF4 FRET, fluorescence, artefact control for NOD2-RIPK2 interaction inhibitor project, confirmation (AID 624371;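 active = mean inhibition above the low-control mean inhibition plus three low-control SD, cut at about 11% in these data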;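 note: 0% = DMSO only wells and 100% = clavulanate high control wells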); conditions: CCF4 FRET ratio, counterscreen, at 4.98 µM, hits give high values
[3] = biological target: Nuclear receptor coactivator 1 (Homo sapiens) (UniProt Q15788); assay: NCOA1 GAL4-fusion reporter inhibition – cell-based, luminescence, quadruplicate, confirmation (AID 588820;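 active = mean inhibition above 46.68%, the untreated control wells mean plus 3 SD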;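 note: 0% = DMSO wells and 100% = gossypol 36 µM treated wells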); conditions: HEK293 GAL4-SRC1 luciferase reporter, at 3.6 µM, hits give high values
Chain of Nuclear receptor coactivator 1 (Homo sapiens) (Q15788 whole entry, looked up, the tested form may be a part): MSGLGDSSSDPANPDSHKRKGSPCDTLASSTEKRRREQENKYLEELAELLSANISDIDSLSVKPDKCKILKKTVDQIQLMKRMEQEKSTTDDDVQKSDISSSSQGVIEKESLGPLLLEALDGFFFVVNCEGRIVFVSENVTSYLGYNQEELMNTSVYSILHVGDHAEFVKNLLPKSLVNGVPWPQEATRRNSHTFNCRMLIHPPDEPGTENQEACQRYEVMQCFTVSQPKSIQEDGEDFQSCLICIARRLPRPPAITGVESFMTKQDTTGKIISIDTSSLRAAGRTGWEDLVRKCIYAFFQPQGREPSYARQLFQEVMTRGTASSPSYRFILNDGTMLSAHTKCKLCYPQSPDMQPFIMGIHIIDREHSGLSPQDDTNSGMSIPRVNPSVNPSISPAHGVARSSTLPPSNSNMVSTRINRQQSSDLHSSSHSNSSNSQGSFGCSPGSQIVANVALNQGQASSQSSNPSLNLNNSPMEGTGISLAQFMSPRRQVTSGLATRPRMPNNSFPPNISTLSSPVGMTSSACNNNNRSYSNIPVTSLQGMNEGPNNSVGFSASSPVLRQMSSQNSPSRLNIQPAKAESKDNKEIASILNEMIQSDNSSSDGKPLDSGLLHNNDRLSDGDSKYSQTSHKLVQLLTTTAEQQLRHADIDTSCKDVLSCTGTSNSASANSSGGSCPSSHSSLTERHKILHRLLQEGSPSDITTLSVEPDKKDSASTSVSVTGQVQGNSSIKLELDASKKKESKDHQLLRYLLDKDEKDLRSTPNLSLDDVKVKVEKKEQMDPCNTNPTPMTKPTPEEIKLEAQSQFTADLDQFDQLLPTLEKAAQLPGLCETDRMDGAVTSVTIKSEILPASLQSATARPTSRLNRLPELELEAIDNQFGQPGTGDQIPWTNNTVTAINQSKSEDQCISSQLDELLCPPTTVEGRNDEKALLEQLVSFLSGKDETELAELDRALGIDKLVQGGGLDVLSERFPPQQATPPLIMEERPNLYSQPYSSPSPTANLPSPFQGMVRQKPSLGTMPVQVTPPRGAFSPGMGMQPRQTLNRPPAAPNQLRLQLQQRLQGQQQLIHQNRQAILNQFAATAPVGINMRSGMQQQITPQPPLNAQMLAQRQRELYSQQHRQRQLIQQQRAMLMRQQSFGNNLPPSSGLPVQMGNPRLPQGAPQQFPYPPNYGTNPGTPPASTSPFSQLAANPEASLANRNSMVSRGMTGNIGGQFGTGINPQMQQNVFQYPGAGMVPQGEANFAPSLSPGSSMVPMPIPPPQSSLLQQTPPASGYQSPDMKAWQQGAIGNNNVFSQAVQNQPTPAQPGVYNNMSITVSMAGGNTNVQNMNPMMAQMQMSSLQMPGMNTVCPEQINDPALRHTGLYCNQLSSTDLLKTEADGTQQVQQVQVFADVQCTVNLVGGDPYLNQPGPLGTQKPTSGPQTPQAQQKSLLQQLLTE

[4] = repression of VP16-driven luciferase reporter – cell-based, luminescence, high throughput, counter-screen for SRC1 inhibitor project (AID 588824; in the data active = inhibition above about 25%); conditions: cell-based VP16 transactivation luciferase luminescence; at 3.6 µM; hits give high values
[5] = tested on: transactivating tegument protein VP16 (Human herpesvirus 1); assay: compounds suppressing VP16-driven luciferase signal – cell-based, luminescence, single concentration, counter-screen for SRC2 inhibitor project (AID 652007; in the data active = inhibition above about 36%); conditions: cell-based VP16 transactivation luciferase reporter, at 8.9 µM, hits give high values
[6] = biological target: Nuclear receptor coactivator 2 (Homo sapiens) (UniProt Q15596); assay: inhibition of GAL4-SRC2 driven luciferase expression – cell-based, luminescence, HEK293, triplicate, confirmation (AID 652008;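 active = mean inhibition above 46.5%, the solvent-only control mean plus 3 SD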;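 note: 0% = DMSO-treated cells and 100% = Gossypol at 36 µM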); conditions: HEK293 GAL4-SRC2 luciferase reporter, at 8.9 µM, hits give high values
Chain of Nuclear receptor coactivator 2 (Homo sapiens) (Q15596 whole entry, looked up, the tested form may be a part): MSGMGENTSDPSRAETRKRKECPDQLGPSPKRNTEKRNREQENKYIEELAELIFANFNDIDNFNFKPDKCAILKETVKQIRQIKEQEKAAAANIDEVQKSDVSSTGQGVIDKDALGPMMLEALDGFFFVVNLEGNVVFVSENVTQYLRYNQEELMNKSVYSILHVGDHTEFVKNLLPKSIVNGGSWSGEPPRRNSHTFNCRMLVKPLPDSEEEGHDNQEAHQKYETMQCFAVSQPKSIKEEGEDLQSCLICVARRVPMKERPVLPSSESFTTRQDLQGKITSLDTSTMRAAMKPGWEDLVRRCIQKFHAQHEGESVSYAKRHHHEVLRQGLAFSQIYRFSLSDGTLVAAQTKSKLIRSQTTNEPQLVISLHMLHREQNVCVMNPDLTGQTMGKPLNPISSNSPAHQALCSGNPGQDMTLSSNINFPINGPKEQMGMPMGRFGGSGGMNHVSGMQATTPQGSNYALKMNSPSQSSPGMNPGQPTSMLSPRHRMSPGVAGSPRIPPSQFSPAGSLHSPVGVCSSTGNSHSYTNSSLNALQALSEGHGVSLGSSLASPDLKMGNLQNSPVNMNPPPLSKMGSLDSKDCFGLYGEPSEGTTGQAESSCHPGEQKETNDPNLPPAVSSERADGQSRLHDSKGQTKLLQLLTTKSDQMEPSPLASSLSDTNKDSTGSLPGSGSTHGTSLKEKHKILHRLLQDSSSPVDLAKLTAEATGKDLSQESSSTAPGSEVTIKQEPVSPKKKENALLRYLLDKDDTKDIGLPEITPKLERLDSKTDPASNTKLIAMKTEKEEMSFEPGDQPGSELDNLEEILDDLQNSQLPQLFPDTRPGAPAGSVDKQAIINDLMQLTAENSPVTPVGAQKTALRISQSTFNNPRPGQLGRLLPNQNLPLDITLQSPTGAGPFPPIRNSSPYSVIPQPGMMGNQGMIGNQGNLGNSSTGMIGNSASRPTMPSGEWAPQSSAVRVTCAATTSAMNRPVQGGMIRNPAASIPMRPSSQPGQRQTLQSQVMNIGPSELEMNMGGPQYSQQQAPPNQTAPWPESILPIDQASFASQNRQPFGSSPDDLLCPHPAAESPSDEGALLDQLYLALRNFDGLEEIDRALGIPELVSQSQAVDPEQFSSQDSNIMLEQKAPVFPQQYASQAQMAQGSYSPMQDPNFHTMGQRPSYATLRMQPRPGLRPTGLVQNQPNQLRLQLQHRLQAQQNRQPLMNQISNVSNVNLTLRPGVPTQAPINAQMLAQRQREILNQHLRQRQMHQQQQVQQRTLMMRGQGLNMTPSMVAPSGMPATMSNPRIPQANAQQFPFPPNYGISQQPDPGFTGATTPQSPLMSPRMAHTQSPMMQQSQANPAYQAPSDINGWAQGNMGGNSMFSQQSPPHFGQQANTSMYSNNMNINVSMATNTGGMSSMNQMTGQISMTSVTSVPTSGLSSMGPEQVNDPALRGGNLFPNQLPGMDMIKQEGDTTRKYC

[7] = StAR promoter reporter inhibitors, counter-screen for LRH-1 inverse agonist project, cell-based, luminescence, high throughput (AID 651611; in the data active = inhibition above about 28%); conditions: StAR promoter luciferase reporter counterscreen, at 3.6 µM, hits give high values
[8] = biological target: Nuclear receptor subfamily 5 group A member 2 (Homo sapiens) (UniProt O00482); assay: NR5A2 activity suppression in reporter cells – cell-based, luminescence, confirmation (AID 651613; in the data active = inhibition above about 42%;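 note: HEK293T cells co-transfected with LRH-1 and StAR promoter luciferase reporter; 0% = vehicle wells and 100% = parental cells lacking receptor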); conditions: cell-based LRH-1 luciferase reporter, inverse agonism; at 3.6 µM; hits give high values
Chain of Nuclear receptor subfamily 5 group A member 2 (Homo sapiens) (O00482 whole entry, looked up): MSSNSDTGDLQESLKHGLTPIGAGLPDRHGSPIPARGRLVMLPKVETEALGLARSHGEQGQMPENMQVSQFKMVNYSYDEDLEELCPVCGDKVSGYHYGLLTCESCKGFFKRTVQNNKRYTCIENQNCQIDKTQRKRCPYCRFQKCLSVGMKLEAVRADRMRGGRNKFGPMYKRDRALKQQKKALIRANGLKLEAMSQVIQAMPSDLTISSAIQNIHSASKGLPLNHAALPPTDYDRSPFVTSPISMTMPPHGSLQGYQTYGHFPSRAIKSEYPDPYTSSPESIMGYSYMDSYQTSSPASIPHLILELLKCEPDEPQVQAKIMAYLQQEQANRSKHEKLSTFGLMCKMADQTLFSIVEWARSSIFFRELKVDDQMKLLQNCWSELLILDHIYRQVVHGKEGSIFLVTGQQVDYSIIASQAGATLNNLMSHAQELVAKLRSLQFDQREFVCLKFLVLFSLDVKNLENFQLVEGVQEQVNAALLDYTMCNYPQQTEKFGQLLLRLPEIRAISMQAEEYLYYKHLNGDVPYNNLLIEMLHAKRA

[9] = biological target: Steroidogenic factor 1 (Homo sapiens) (UniProt Q13285); assay: inverse agonism at SF1 nuclear receptor – cell-based, luminescence, high throughput, counter-screen for LRH-1 inverse agonist project (AID 651614; in the data active = inhibition above about 44%;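 note: cells cotransfected with StAR promoter reporter and SF1 expression vector; 0% = vehicle on cells with receptor and 100% = vehicle on cells lacking receptor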); conditions: cell-based SF1 luciferase reporter, at 3.6 µM, hits give high values
Chain of Steroidogenic factor 1 (Homo sapiens) (Q13285 whole entry, looked up, the tested form may be a part): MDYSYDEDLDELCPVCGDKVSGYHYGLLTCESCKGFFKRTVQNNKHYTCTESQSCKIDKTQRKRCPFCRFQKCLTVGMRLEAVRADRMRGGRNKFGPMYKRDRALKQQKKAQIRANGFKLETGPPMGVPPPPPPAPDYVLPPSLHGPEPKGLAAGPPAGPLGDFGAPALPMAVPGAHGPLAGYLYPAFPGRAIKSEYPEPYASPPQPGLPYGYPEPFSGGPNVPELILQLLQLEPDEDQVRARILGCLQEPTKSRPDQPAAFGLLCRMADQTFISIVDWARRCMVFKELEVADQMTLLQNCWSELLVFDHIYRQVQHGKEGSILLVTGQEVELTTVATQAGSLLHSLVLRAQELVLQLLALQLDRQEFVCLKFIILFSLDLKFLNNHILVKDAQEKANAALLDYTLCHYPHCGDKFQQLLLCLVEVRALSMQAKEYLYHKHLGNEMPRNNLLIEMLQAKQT

[10] = compounds suppressing VP16-driven luciferase signal – cell-based, luminescence, high throughput, counter-screen for LRH-1 inverse agonist project (AID 651615; in the data active = inhibition above about 33%); conditions: Gal4-VP16 luciferase reporter cells, at 3.6 µM, hits give high values

CN1CCN(/N=C/c2ccc(-c3ccc([N+](=O)[O-])cc3)o2)CC1
inhibition [1]: 17.4%
inhibition [2]: 23.5% (active)

O=C(Nc1ccc(OCc2ccccc2Cl)cc1)c1cccnc1
inhibition [3]: -2.33%
inhibition [4]: -5.23%
inhibition [5]: 27%
inhibition [6]: 52.2% (active)

CCOC(=O)C1=C(C)N(C[C@@H]2CC[C@@H](Cc3ccc(-c4ccccc4)cc3)O2)C(=O)NC1c1ccc([N+](=O)[O-])cc1 (stereo partly specified)
inhibition [1]: -2.24%
inhibition [2]: -1.01%

O=C(Nc1ccc2c(c1)OCCO2)C(c1cc2ccccc2o1)N1CCN(c2ccc(F)cc2)CC1 (stereo unspecified)
inhibition [3]: 3.86%
inhibition [4]: -2.84%
inhibition [5]: -43.1%
inhibition [6]: 28.6%

COc1ccc2c(c1OC)C(=O)OC2Nc1nc(-c2ccccc2)cs1 (stereo unspecified)
inhibition [1]: 10.3%
inhibition [2]: 6.11%

O=S(=O)(Nc1ccc2c(c1)OCCO2)c1cccc2nsnc12
inhibition [3]: 7.42%
inhibition [4]: -8.28%
inhibition [5]: -9.03%
inhibition [6]: 44%

O=[N+]([O-])c1ccc2c(c1)-c1ccccc1C2=NO
inhibition [3]: 21.4%
inhibition [4]: 9.81%
inhibition [5]: 12.1%
inhibition [6]: 13.5%

O=C(CSc1ncn[nH]1)Nc1nc(-c2cccc([N+](=O)[O-])c2)cs1
inhibition [1]: 2.59%
inhibition [2]: 3.63%

O=C1CC(C(F)(F)C(F)(F)C(F)(F)C(F)(F)F)=Nc2ccccc2N1
inhibition [1]: -1.13%
inhibition [2]: 0.83%

Cc1noc(/C=C/c2ccco2)c1S(=O)(=O)N1CCC(C(=O)Nc2ccc(Cl)cn2)CC1
inhibition [3]: 16.8%
inhibition [4]: 24.4%
inhibition [5]: 17.2%
inhibition [6]: 24.2%

COc1ccc(C(C[N+](=O)[O-])n2nc(C)cc2C)cc1 (stereo unspecified)
inhibition [1]: 40.9% (active)
inhibition [2]: -5.9%

CCN(CC)CC(C)(C)C(=O)/C=C/c1ccc(/C=C/C(=O)C(C)(C)CN(CC)CC)cc1
inhibition [4]: 84.5% (active)
inhibition [7]: 84.9% (active)
inhibition [8]: 99.6% (active)
inhibition [9]: 95.1% (active)
inhibition [10]: 88.8% (active)

O=C(Nc1ccc2c(c1)OCCO2)c1[nH]c(C(F)(F)F)nc1-c1ccccc1
inhibition [3]: -3.74%
inhibition [4]: -15.6%
inhibition [5]: -38.1%
inhibition [6]: 49.1% (active)

Cc1cccc(-n2ncc(Cl)c(Cl)c2=O)c1
inhibition [1]: 31.5% (active)
inhibition [2]: 2.52%

O=C1C=C(NCCc2cc(Br)c(O)c(Br)c2)C(=O)c2ncccc21
inhibition [3]: -170%
inhibition [4]: 14.2%
inhibition [5]: 4.39%
inhibition [6]: 25.9%

Cn1nnnc1Sc1ncnc2scc(-c3ccc4c(c3)OCO4)c12
inhibition [3]: 0.44%
inhibition [4]: 3.16%
inhibition [5]: 0.45%
inhibition [6]: 21.4%

COc1ccc2c(=O)cc(-c3ccncc3)oc2c1OC
inhibition [3]: 43.9%
inhibition [4]: 19.3%
inhibition [5]: -15.8%
inhibition [6]: 41.5%

CCN1CCN(C(=S)c2ccc(-c3ccccc3)cc2)CC1
inhibition [3]: 37.8%
inhibition [4]: 12.8%
inhibition [5]: 15.4%
inhibition [6]: 78.8% (active)

CC(=O)Nc1ccc(C=Cc2ccc([N+](=O)[O-])cc2)cc1
inhibition [1]: 21.3% (active)
inhibition [2]: 33.9% (active)

Cc1nnc(SCC(=O)Nn2cnnc2)s1
inhibition [1]: -0.84%
inhibition [2]: -0.41%

CC(C)(C)OC(=O)N1CCC(NC(=O)c2[nH]cnc2C(=O)N[C@@H](Cc2ccccc2)C(=O)OCc2ccccc2)CC1
inhibition [1]: 16.1%
inhibition [2]: -4.79%

COc1cccc2sc(N(CCCN(C)C)C(=O)CCS(=O)(=O)c3ccccc3)nc12
inhibition [1]: 40.3% (active)
inhibition [2]: 8.45%

O=C(NCCc1cccc(Cl)c1)c1ccc(OC2CCN(Cc3ccccn3)CC2)cc1
inhibition [3]: -20.2%
inhibition [4]: -8.94%
inhibition [5]: 12.7%
inhibition [6]: 39.1%

O=C1C(=O)N(CC2COc3ccccc3O2)c2ccccc21 (stereo unspecified)
inhibition [1]: -7.75%
inhibition [2]: -10.2%

COc1ccccc1NS(=O)(=O)c1cccc(NC(=O)c2cncc(Br)c2)c1
inhibition [3]: 20%
inhibition [4]: 25.1%
inhibition [5]: 14.8%
inhibition [6]: 21%

O=C(Cc1csc(Nc2nc(=S)[nH]c3ccccc23)n1)NCCCN1CCN(c2cccc(Cl)c2)CC1
inhibition [1]: 38% (active)
inhibition [2]: 55.8% (active)

COc1ccc(NC(=O)C(c2ccncc2)n2c(=O)c(-c3cc4ccccc4[nH]3)nc3ccccc32)cc1 (stereo unspecified)
inhibition [1]: 39.5% (active)
inhibition [2]: 61.5% (active)
